Assay results as given in PubChem BioAssay (NCATS).
Results filed as inconclusive are left out. Calls of active or inactive are those of the source. Calls come from the whole dose curve; as a rule, active = well fitted curve in the direction sought with a large enough effect; inconclusive = small, poorly fitted or top-dose-only effect, or another doubt; inactive = no such curve, though single readings can be large; an effect the other way counts as inactive or inconclusive.

Tests used:
[1] = Quantitative High-Throughput drug screen in 47 multiple myeloma cell lines against the NCATS MIPE library collection: KMS27_JCRB cell viability assay (AID 1918970); conditions: KMS27 myeloma cells, CellTiter-Glo ATP viability, 48 h; viability (% of DMSO): at 45.8 µM (top of the series); note: nearly all actives have a fitted effect of over 30% in size; note: potency is the fitted concentration of half-maximal effect
In short: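 Viability inhibition screen, 48 h compound exposure, luminescent ATP read-out.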

[2] = Quantitative High-Throughput drug screen in 47 multiple myeloma cell lines against the NCATS MIPE library collection: KMS12PE_JCRB cell viability assay (AID 1918972); note: nearly all actives have a fitted effect of over 30% in size; note: potency is the fitted concentration of half-maximal effect
In short: (§1)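 Inhibition of cell viability is measured here. Each line was plated at 500 cells per well, treated with MIPE 4.0 drugs, kept 48 hours at 37C, then assayed for ATP content by CellTiter-Glo luminescence.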

[3] = Quantitative High-Throughput drug screen in 47 multiple myeloma cell lines against the NCATS MIPE library collection: NCIH929_DSMZ cell viability assay (AID 1918978); note: nearly all actives have a fitted effect of over 35% in size; note: potency is the fitted concentration of half-maximal effect
In short: (§2)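 ATP-based luminescence (CellTiter-Glo, 5 min RT incubation) quantified surviving cells following two days' treatment with MIPE 4.0 agents at 37 °C, 5% CO2.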

[4] = Quantitative High-Throughput drug screen in 47 multiple myeloma cell lines against the NCATS MIPE library collection: MM1S_ATCC cell viability assay (AID 1918980); note: nearly all actives have a fitted effect of over 45% in size; note: potency is the fitted concentration of half-maximal effect
In short: as §2

[5] = Quantitative High-Throughput drug screen in 47 multiple myeloma cell lines against the NCATS MIPE library collection: KMS28PE_JCRB cell viability assay (AID 1918983); note: nearly all actives have a fitted effect of over 35% in size; note: potency is the fitted concentration of half-maximal effect
In short: as §2

[6] = Quantitative High-Throughput drug screen in 47 multiple myeloma cell lines against the NCATS MIPE library collection: KMS34_JCRB cell viability assay (AID 1918985); note: nearly all actives have a fitted effect of over 40% in size; note: potency is the fitted concentration of half-maximal effect
In short: as §2

[7] = Quantitative High-Throughput drug screen in 47 multiple myeloma cell lines against the NCATS MIPE library collection: H1112_PLB cell viability assay (AID 1918967; note: nearly all actives have a fitted effect of over 30% in size; note: potency is the fitted concentration of half-maximal effect)
In short: (§3)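 Luminescent ATP measurement with CellTiter-Glo gives viability, scaled between DMSO-only wells (100%) and media-only wells (0%). Cells, 500 per well, faced library compounds for 48 hours at 37C.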

[8] = Quantitative High-Throughput drug screen in 47 multiple myeloma cell lines against the NCATS MIPE library collection: MOLP8_DSMZ cell viability assay (AID 1918977); note: nearly all actives have a fitted effect of over 45% in size; note: potency is the fitted concentration of half-maximal effect
In short: as §2

[9] = Quantitative High-Throughput drug screen in 47 multiple myeloma cell lines against the NCATS MIPE library collection: MM1R_ATCC cell viability assay (AID 1918981); note: nearly all actives have a fitted effect of over 35% in size; note: potency is the fitted concentration of half-maximal effect
In short: as §2

[10] = Quantitative High-Throughput drug screen in 47 multiple myeloma cell lines against the NCATS MIPE library collection: LP1_DSMZ cell viability assay (AID 1918982); note: nearly all actives have a fitted effect of over 35% in size
In short: as §2

[11] = Quantitative High-Throughput drug screen in 47 multiple myeloma cell lines against the NCATS MIPE library collection: L363_DSMZ cell viability assay (AID 1918984); conditions: L363 myeloma viability, CellTiter-Glo ATP luminescence, 48 h; viability (% of control): at 45.8 µM (top of the series); note: nearly all actives have a fitted effect of over 40% in size; note: potency is the fitted concentration of half-maximal effect
In short: as §2

[12] = Quantitative High-Throughput drug screen in 47 multiple myeloma cell lines against the NCATS MIPE library collection: Karpas25_ECACC cell viability assay (AID 1918968)
In short: as §3

[13] = Quantitative High-Throughput drug screen in 47 multiple myeloma cell lines against the NCATS MIPE library collection: KMS12BM_JCRB cell viability assay (AID 1918971); note: nearly all actives have a fitted effect of over 35% in size; note: potency is the fitted concentration of half-maximal effect
In short: as §1

[14] = Quantitative High-Throughput drug screen in 47 multiple myeloma cell lines against the NCATS MIPE library collection: KMS26_JCRB cell viability assay (AID 1918975); note: nearly all actives have a fitted effect of over 45% in size; note: potency is the fitted concentration of half-maximal effect
In short: as §1

[15] = Quantitative High-Throughput drug screen in 47 multiple myeloma cell lines against the NCATS MIPE library collection: OCIMY1_PLB cell viability assay (AID 1918979); note: nearly all actives have a fitted effect of over 35% in size
In short: as §2

[16] = Quantitative High-Throughput drug screen in 47 multiple myeloma cell lines against the NCATS MIPE library collection: KMS21BM_JCRB cell viability assay (AID 1918974); conditions: ATP luminescence, 48 h; viability: at 45.8 µM (top of the series); note: potency is the fitted concentration of half-maximal effect
In short: as §3

[17] = Quantitative High-Throughput drug screen in 47 multiple myeloma cell lines against the NCATS MIPE library collection: KMS20_JCRB cell viability assay (AID 1918973); note: nearly all actives have a fitted effect of over 45% in size; note: potency is the fitted concentration of half-maximal effect
In short: as §3

[18] = Quantitative High-Throughput drug screen in 47 multiple myeloma cell lines against the NCATS MIPE library collection: MMM1_PLB cell viability assay (AID 1918976); note: nearly all actives have a fitted effect of over 35% in size; note: potency is the fitted concentration of half-maximal effect
In short: as §2

Measured: Potency

CN(CC=CC#CC(C)(C)C)Cc1cccc2ccccc12
inactive: [1] | [2] | [3] | [4] | [5] | [6]

CCCCn1c(=O)n(Cc2ccccc2F)c(=O)c2[nH]c(Cc3ccc(NC(C)=O)cc3)nc21
active: [5] 18.7 µM | [6] 5.9 µM
inactive: [7] | [2] | [8] | [3] | [9] | [10] | [11]

NCc1c[nH]c(=S)n1[C@H]1CCc2c(F)cc(F)cc2C1
active: [12] 23.5 µM | [1] 11.8 µM | [13] 13.2 µM | [2] 14.8 µM | [14] 20.9 µM | [8] 18.7 µM | [9] 16.6 µM | [5] 14.8 µM | [6] 20.9 µM
inactive: [15]

Cc1ccc2c(c1)c1c(n2CCc2ccc(C)nc2)CCN(C)C1
inactive: [7] | [14] | [8] | [15] | [9] | [5]

CCNC(=O)Nc1ccc(Oc2ncnc(N)c2C=NOC)cc1Cl
active: [13] 14.8 µM | [16] 2.35 µM
inactive: [7] | [3] | [9]

COc1ccnc(CS(=O)c2nc3ccc(OC(F)F)cc3[nH]2)c1OC (centres undefined)
active: [3] 18.7 µM
inactive: [13] | [17] | [8] | [15] | [9] | [10] | [5] | [6]

CO[C@@H]1C(N(C)C(=O)c2ccccc2)C[C@H]2O[C@]1(C)n1c3ccccc3c3c4c(c5c6ccccc6n2c5c31)C(=O)NC4=O (some centres undefined)
active: [2] 1.66 µM | [14] 1.32 µM | [6] 3.32 µM
inactive: [13]

C[C@]12CCC3=C4CCC(=O)C=C4CC[C@@H]3[C@H]1CC[C@@]2(O)CC#N
inactive: [7] | [1] | [14] | [3] | [4] | [10] | [5]

COc1cc2ncn(-c3cc(OCc4ccccc4S(C)(=O)=O)c(C#N)s3)c2cc1OC
inactive: [1] | [2] | [17] | [14] | [15] | [9] | [10] | [6]
active: [7] 3.72 µM | [18] 5.9 µM | [3] 4.69 µM | [4] 20.9 µM

CN1C(=O)C[C@H](C(=O)N[C@@H](Cc2cnc[nH]2)C(=O)N2CCC[C@@H]2C(N)=O)NC1=O
active: [13] 16.6 µM | [18] 4.69 µM | [6] 2.96 µM
inactive: [7] | [14] | [10] | [5] | [11]

OC1CCC(Nc2ncc3nc(Nc4c(F)cc(F)cc4F)n([C@@H]4CCOC4)c3n2)CC1 (some centres undefined)
inactive: [14] | [5]
active: [13] 23.5 µM | [2] 18.7 µM | [16] 4.69 µM | [8] 11.8 µM | [11] 5.26 µM | [6] 23.5 µM

CCCCOCCOc1nc(-c2ccc(C(=O)O)c(F)c2)sc1C
active: [13] 0.418 µM | [4] 13.2 µM
inactive: [7] | [1] | [18] | [8] | [3] | [9] | [10] | [5] | [11]

Cc1ccccc1C(=O)c1ccc(Nc2ccc(Br)cc2N)cc1Cl
active: [12] 18.7 µM | [1] 6.62 µM | [13] 14.8 µM | [2] 7.43 µM | [17] 14.8 µM | [14] 5.26 µM | [18] 16.6 µM | [4] 6.62 µM | [5] 14.8 µM

COc1cc(N2CCN(C)CC2)ccc1Nc1nc(N)c(C(=O)c2c(Cl)cccc2Cl)s1
inactive: [7] | [3]
active: [1] 23.5 µM | [2] 23.5 µM | [16] 10.5 µM | [14] 4.18 µM | [18] 8.33 µM | [4] 20.9 µM | [5] 14.8 µM | [11] 20.9 µM
